Assay results reported in PubChem BioAssay (Tox21).
Results filed as inconclusive are left out. Activity calls are given as the source filed them. Unless noted, calls come from the whole dose curve; as a rule, active = well fitted curve in the direction sought with a large enough effect in the repeat runs; inconclusive = weak or mixed curves; inactive = no such curve, though single readings can be large; an effect the other way counts as inactive or inconclusive.

Tests used:
[1] = qHTS assay to identify small molecule agonists of H2AX (AID 1224845; active = well fitted activation curve with a large enough effect in the signal ratio in the repeat runs, not every such curve was filed as active; the % refers to the signal ratio)
Outline: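 Phospho-H2AX Ser139 measured by HTRF (ex 320 nm; em 665 and 620 nm) after 24 hr antibody incubation. Compounds, 15 concentrations, 0.76% DMSO, were applied to CHO-K1 cells for 3hr at 37C before lysis.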

[2] = qHTS assay to identify small molecule agonists of the hypoxia (HIF-1) signaling pathway (AID 1224846; active = well fitted activation curve with a large enough effect in the signal ratio in the repeat runs, not every such curve was filed as active; the % refers to the signal ratio)
Outline: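 HRE-bla ME-180 beta-lactamase reporter cells in medium with 0.5% dialyzed FBS, pre-incubated 5 h then exposed to compounds 17 h at 37C, 5% CO2; reporter induction read with CCF4-AM FRET substrate.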

[3] = qHTS assay to identify small molecule agonists of H2AX - cell viability counter screen (AID 1224847; calls by dose curve; note: top concentration of the series differs between compounds; nearly all actives have a fitted effect of over 30% in size)
Outline: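 Read-out: CellTiter-Glo luminescence, 30 min RT. Cells: wild-type CHO-K1, 1000/well, 10% FBS, plated overnight at 37C. Treatment: 15 concentrations, 3 hr, 37C, 0.76% DMSO.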

[4] = qHTS RealTime-Glo MT Cell Viability Assay in HepG2 cells - 24 hour (AID 1224867); note: nearly all actives have a fitted effect of over 50% in size
Outline: (§1)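 HepG2 cells were seeded at 600 cells/well together with NanoLuc luciferase and a cell-permeant prosubstrate, preincubated 5 h at 37 C/5% CO2, then pin-dosed with compounds in DMSO. Nonlytic luminescence from viable cells was read at each time point.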

[5] = qHTS RealTime-Glo MT Cell Viability Assay in HEK293 cells - 32 hour (AID 1224868); note: nearly all actives have a fitted effect of over 50% in size; note: potency is the fitted concentration of half-maximal effect; for activity change, negative = cytotoxic: top concentration of the series differs between compounds
Outline: (§2)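 HEK293 cells were seeded at 600 cells/well together with NanoLuc luciferase and cell-permeant prosubstrate, preincubated 5 h at 37 C/5% CO2, then given compound in DMSO by pintool. Luminescence from viable-cell prosubstrate reduction was read repeatedly over 40 h.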

[6] = A CellTox Green Cytotoxicity Assay to monitor cytotoxicity in HEK293 cells - 0 hour (AID 1224869); note: nearly all actives have a fitted effect of over 50% in size
Outline: (§3)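 HEK293 cells, 600/well, were preincubated 5 hours and then exposed to compounds at 37 C for up to 40 hours. A cell-impermeant cyanine dye staining dead-cell DNA was read by fluorescence at 0, 8, 16, 24, 32 and 40 h time points.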

[7] = qHTS RealTime-Glo MT Cell Viability Assay in HepG2 cells - 40 hour (AID 1224870); note: nearly all actives have a fitted effect of over 50% in size
Outline: (§4)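 Real-time viability: cells seeded at 600 per well together with NanoLuc and cell-permeant prosubstrate, compounds added after 5 h incubation. Luminescence tracked at 0, 8, 16, 24, 32 and 40 h of exposure.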

[8] = A CellTox Green Cytotoxicity Assay to monitor cytotoxicity in HEK293 cells - 40 hour (AID 1224871); note: nearly all actives have a fitted effect of over 45% in size
Outline: as §3

[9] = qHTS RealTime-Glo MT Cell Viability Assay in HEK293 cells - 16 hour (AID 1224872)
Outline: as §2

[10] = qHTS RealTime-Glo MT Cell Viability Assay in HepG2 cells - 8 hour (AID 1224873); note: nearly all actives have a fitted effect of over 55% in size
Outline: as §4

[11] = qHTS RealTime-Glo MT Cell Viability Assay in HEK293 cells - 40 hour (AID 1224874); details: RealTime-Glo luminescence; max response: active compounds read low; note: nearly all actives have a fitted effect of over 50% in size; note: potency is the fitted concentration of half-maximal effect
Outline: (§5)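 600 cells/well were plated with the nonlytic NanoLuc/prosubstrate reagent, pre-incubated 5 h, then given 23 nL of compound in DMSO. Incubation at 37 C for 40 h, with luminescence from viable-cell-reduced substrate read repeatedly from 0 h.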

[12] = A CellTox Green Cytotoxicity Assay to monitor cytotoxicity in HEK293 cells - 24 hour (AID 1224875); note: nearly all actives have a fitted effect of over 45% in size
Outline: as §3

[13] = A CellTox Green Cytotoxicity Assay to monitor cytotoxicity in HepG2 cells - 16 hour (AID 1224876); note: nearly all actives have a fitted effect of over 45% in size
Outline: (§6)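 HepG2 cells, 600/well, preincubated 5 h with CellTox Green dye, then exposed to Tox21 compounds in DMSO at 37 C for up to 40 h. Dead-cell DNA fluorescence read at the indicated time point.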

[14] = qHTS RealTime-Glo MT Cell Viability Assay in HepG2 cells - 32 hour (AID 1224877); note: nearly all actives have a fitted effect of over 55% in size
Outline: as §1

[15] = A CellTox Green Cytotoxicity Assay to monitor cytotoxicity in HepG2 cells - 24 hour (AID 1224878); note: nearly all actives have a fitted effect of over 45% in size
Outline: as §6

[16] = A CellTox Green Cytotoxicity Assay to monitor cytotoxicity in HepG2 cells - 40 hour (AID 1224879); note: nearly all actives have a fitted effect of over 40% in size
Outline: as §6

[17] = qHTS RealTime-Glo MT Cell Viability Assay in HEK293 cells - 0 hour (AID 1224880); note: nearly all actives have a fitted effect of over 45% in size; note: potency is the fitted concentration of half-maximal effect; for activity change, negative = cytotoxicity: top concentration of the series differs between compounds
Outline: as §5

[18] = A CellTox Green Cytotoxicity Assay to monitor cytotoxicity in HEK293 cells - 32 hour (AID 1224881); note: nearly all actives have a fitted effect of over 40% in size
Outline: as §3

[19] = qHTS assay to identify small molecule antagonists of the estrogen related receptor (ERR) signaling pathway from Tox21 library (AID 1224848); note: nearly all actives have a fitted effect of over 50% in size
Outline: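 Antagonist-mode screen of the Tox21 10K library in an NTP-provided ERR reporter cell line; 18 h compound exposure at 37 C, luminescence measured with ONE-Glo.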

[20] = qHTS assay to identify small molecule agonists of the estrogen related receptor (ERR) signaling pathway from Tox21 library (AID 1224849; calls by dose curve; note: nearly all actives have a fitted effect of over 15% in size); details: ERR reporter cell line, ONE-Glo luciferase, 18 h; at 92.4 µM (top of the series) unless noted
Outline: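 ERR reporter cells (NTP line) pre-incubated 6 hours at 37 C, then exposed to compounds for 18 hours at 37 C. ONE-Glo luciferase luminescence was read after 30 minutes at room temperature.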
% is set by controls: 0 for no effect and ±100 for the full control effect.

C=C1[C@H]2CC[C@@H]3[C@H]2C(C)(C)CCC[C@]13C
inactive: Potency [1] | Potency [2] | Potency [3] | Potency [4] | Potency [5] | Potency [6] | Potency [7] | Potency [8] | Potency [9] | Potency [10] | max response [11] -2.59% | Potency [12] | Potency [13] | Potency [14] | Potency [15] | Potency [16] | Potency [17] | Potency [18]

CC[N+]1(CC)CCC(=C(c2ccccc2)c2ccccc2)C1C (configuration not stated)
inactive: Potency [1] | Potency [2] | Potency [3] | Potency [4] | Potency [6] | Potency [7] | Potency [8] | Potency [9] | Potency [10] | Potency [12] | Potency [13] | Potency [14] | Potency [15] | Potency [16] | Potency [17] | Potency [18]

COCC(C)OC(C)=O (configuration not stated)
inactive: Potency [1] | Potency [2] | Potency [3] | Potency [4] | Potency [5] | Potency [6] | Potency [7] | Potency [8] | Potency [9] | Potency [10] | max response [11] 8.38% | Potency [12] | Potency [13] | Potency [14] | Potency [15] | Potency [16] | Potency [17] | Potency [18]

CC1CCC(=O)C1=O (configuration not stated)
inactive: Potency [1] | Potency [2] | Potency [3] | Potency [4] | Potency [5] | Potency [6] | Potency [7] | Potency [8] | Potency [9] | Potency [10] | max response [11] 3.01% | Potency [12] | Potency [13] | Potency [14] | Potency [15] | Potency [17] | Potency [18]

Cc1cc(C(=O)O)ccc1[N+](=O)[O-]
inactive: Potency [1] | Potency [2] | Potency [3] | Potency [4] | Potency [5] | Potency [6] | Potency [7] | Potency [8] | Potency [9] | Potency [10] | max response [11] 9.13% | Potency [12] | Potency [13] | Potency [14] | Potency [15] | Potency [16] | Potency [17] | Potency [18]

COc1ccc2cccc(CCNC(C)=O)c2c1
inactive: Potency [1] | Potency [2] | Potency [3] | Potency [4] | Potency [5] | Potency [6] | Potency [7] | Potency [8] | Potency [9] | max response [11] -8.88% | Potency [14] | Potency [17] | Potency [18]

CCCCC(=O)OCC(=O)[C@H]1[C@H](C)C[C@H]2[C@@H]3C[C@H](F)C4=CC(=O)C=C[C@]4(C)[C@@]3(F)[C@@H](O)C[C@@]21C
active: Potency [17] 4.77 µM
inactive: Potency [1] | Potency [2] | Potency [3] | Potency [4] | Potency [5] | Potency [6] | Potency [7] | Potency [8] | Potency [9] | Potency [10] | max response [11] -15.1% | Potency [12] | Potency [13] | Potency [14] | Potency [15] | Potency [16] | Potency [18]

CC(C)(COC(=O)c1ccccc1)COC(=O)c1ccccc1
inactive: Potency [1] | Potency [2] | Potency [3] | Potency [4] | Potency [5] | Potency [6] | Potency [7] | Potency [8] | Potency [10] | max response [11] -28.7% | Potency [13] | Potency [14] | Potency [15] | Potency [16] | Potency [17] | Potency [18]

CCCCO
inactive: Potency [1] | Potency [2] | Potency [3] | Potency [4] | Potency [5] | Potency [6] | Potency [7] | Potency [8] | Potency [9] | Potency [10] | max response [11] 1.62% | Potency [13] | Potency [14] | Potency [15] | Potency [16] | Potency [17] | Potency [18]

CCOC(=O)C(F)(F)F
inactive: Potency [1] | Potency [2] | Potency [3] | Potency [4] | Potency [5] | Potency [6] | Potency [7] | Potency [8] | Potency [9] | Potency [10] | max response [11] 6.21% | Potency [12] | Potency [14] | Potency [15] | Potency [17] | Potency [18]

CN(C)c1ccc(CCO)cc1
active: Potency [5] 30.7 µM | Potency [11] 34.5 µM
inactive: Potency [1] | Potency [2] | Potency [3] | Potency [4] | Potency [6] | Potency [7] | Potency [8] | Potency [10] | Potency [12] | Potency [13] | Potency [14] | Potency [15] | Potency [17] | Potency [18]

CC(C)(C)Cl
inactive: Potency [1] | Potency [2] | Potency [3] | Potency [4] | Potency [5] | Potency [6] | Potency [7] | Potency [8] | Potency [9] | Potency [10] | max response [11] 1.73% | Potency [13] | Potency [14] | Potency [15] | Potency [16] | Potency [17] | Potency [18]

CO[C@@H]1[C@H](OC(=O)/C=C/C=C/C=C/C=C/C(=O)O)CC[C@]2(CO2)[C@H]1[C@@]1(C)O[C@@H]1CC=C(C)C
inactive: Potency [1] | Potency [3] | Potency [19] | activity change, positive = activation [20] -16% | Potency [4] | Potency [6] | Potency [7] | Potency [8] | Potency [10] | max response [11] 18.9% | Potency [12] | Potency [13] | Potency [14] | Potency [15] | Potency [17] | Potency [18]

CC(C)=CCC/C(C)=C/CC/C(C)=C/CO
inactive: Potency [1] | Potency [2] | Potency [6] | Potency [7] | Potency [10] | Potency [13] | Potency [14] | Potency [15] | Potency [17]

CCOC(=O)COC(=O)c1cc(Oc2ccc(C(F)(F)F)cc2Cl)ccc1[N+](=O)[O-]
inactive: Potency [1] | Potency [2] | Potency [4] | Potency [6] | Potency [7] | Potency [12] | Potency [13] | Potency [14] | Potency [15] | Potency [16] | Potency [17]

NC(N)=NCCC[C@H](N)C(=O)O
inactive: activation (H2AX phosphorylation) [1] -0.995% [at 14 µM] | activity change, negative = cytotoxicity [3] 0.155% [at 14 µM] | activity, negative = inhibition [19] 11% [at 8.39 µM] | activity change, positive = activation [20] 5.81% [at 8.39 µM] | activity change, negative = cytotoxic [5] 5.15% [at 6.97 µM] | cytotoxicity [6] -14.4% [at 6.97 µM] | activity change, negative = cytotoxic [7] 2.25% [at 6.97 µM] | cytotoxicity increase [8] -21.8% [at 6.97 µM] | activity change, negative = cytotoxicity [9] 5.7% [at 6.97 µM] | viability change, negative = cytotoxic [10] 1.03% [at 6.97 µM] | max response [11] 2.97% | activity change [12] -20.5% [at 6.97 µM, active compounds read high] | activity change, negative = cytotoxic [14] 2.81% [at 6.97 µM] | cytotoxicity [15] -6.35% [at 6.97 µM] | activity change, negative = cytotoxicity [17] 14% [at 6.97 µM] | cytotoxicity increase [18] -21.7% [at 6.97 µM]
